CHX counter: affects cycloheximide protein synthesis inhibition readout, counter-screen. hit rate 12% among 300,000. cell reporter, cycloheximide protein synthesis inhibition counterscreen. max response, %; in the data active = max response mostly above about 13%, no sharp cut-off; inactive = mostly below about 14%; note: read at 38.3 µM for the half of the compounds with a filed dose; 0% is about no effect
Shiga toxin inh: Shiga toxin inhibition | Vero cells, Shiga toxin protein synthesis inhibition reporter | inhibition, % at 38.7 µM | hit rate 9.2% among 290,000; in the data active = inhibition mostly above about 28%, no sharp cut-off; inactive = mostly below about 43%; note: 0% is about no effect
AMA1 RON2 block: inhibitors of Plasmodium falciparum AMA1-RON2 interaction; AlphaScreen AMA1-biotinylated RON2 peptide binding; Potency, µM (titrated, usually from 58.2 µM), for inactives: top-dose activity change, negative = inhibition, hits mostly inhibitors; hit rate 0.2% among 360,000;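 note: potency is the fitted concentration of half-maximal effect; 0% = vehicle wells and -100% = peptide control; nearly all actives have a fitted effect of over 45% in size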
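AMA1 (3D7) with his tag at 25 nM final met compounds first, then biotinylated RON2 peptide at 25 nM; detection used donor plus acceptor beads, 10 µg/mL apiece, read by AlphaScreen after 30 min at room temperature.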
Pf growth 48h: P. falciparum growth inhibition at 48 hours (one generation); P. falciparum luciferase growth in erythrocytes, 48 h; Potency, µM (series often up to 28.7 µM), without a hit: at the highest dose activity change, negative = inhibition, actives largely listed as inhibitors; hit rate 5.9% among 310,000; note: potency is the fitted concentration of half-maximal effect; % is set by controls: 0 for no effect and ±100 for the full control effect
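Erythrocytes infected with P. falciparum carrying an integrated firefly luciferase reporter (2% hematocrit, 0.1% parasitemia final) were exposed to compounds in RPMI 1640 with 0.5% Albumax at 37 C, 5% CO2. Growth inhibition was scored as reduced luminescence.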
SARS PLP yeast: SARS-CoV PLP inhibition in yeast | S. cerevisiae expressing SARS-CoV PLpro, growth rescue | Potency, µM (titrated, usually from 32.9 µM), without a hit: at the top dose activity, positive = growth rescue, most hits filed as activators | hit rate 0.19% among 330,000 | AID 485353; calls by dose curve; note: potency is the fitted concentration of half-maximal effect; 0% is about no effect; nearly all actives have a fitted effect of over 55% in size
Pf growth 96h: P. falciparum growth inhibition at 96 hours. AID 504834. P. falciparum luciferase reporter growth, 96 h. Potency, µM (titrated, usually from 28.7 µM), without a hit: top-dose activity change, negative = inhibition, hits mostly inhibitors. hit rate 6.9% among 320,000; note: potency is the fitted concentration of half-maximal effect; % is set by controls: 0 for no effect and ±100 for the full control effect
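Compounds incubated with erythrocytes infected by luciferase-expressing P. falciparum (2% hematocrit, 0.05% parasitemia final) for 96 hours, 37 C in 5% CO2. Growth inhibition scored as decreased luciferase luminescence.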
Numbers without * were called inactive; [ ] = dose if it differs, or a comment. Shown are actives, neighbours in structure and some others; about 19% of the full set was active somewhere. Unless noted, calls come from the whole dose curve; as a rule, active = well fitted curve in the direction sought with a large enough effect; inconclusive = small, poorly fitted or top-dose-only effect, or another doubt; inactive = no such curve, though single readings can be large; an effect the other way counts as inactive or inconclusive.

For O=C(Nc1ccccc1F)Nc1cccnc1Cl the results were AMA1 RON2 block 9%.
Screening Cc1nc(N2CCN(c3ccccn3)CC2)c2c(C)c(C(=O)Nc3ccc(F)cc3F)sc2n1 returned CHX counter 16, Shiga toxin inh 15, AMA1 RON2 block -2%, Pf growth 48h 8.3µM*, SARS PLP yeast -3% and Pf growth 96h -15%.
For Cc1cccc(C(=O)N/N=C/c2cc(Br)c(Br)o2)c1 the results were CHX counter 19, Shiga toxin inh 33*, AMA1 RON2 block 9%, Pf growth 48h inconclusive, SARS PLP yeast -30% and Pf growth 96h inconclusive.
COc1ccc(C(=O)Nc2ccc(NC(=O)c3ccccn3)cn2)cc1 was read as CHX counter 11, Shiga toxin inh 78*, AMA1 RON2 block 4%, Pf growth 48h 21%, SARS PLP yeast -7% and Pf growth 96h -3%.
`CCOC(=O)c1c(CSc2ccccc2)n(C)c2ccc(O)cc12` gave CHX counter -2, Shiga toxin inh -3, AMA1 RON2 block 0%, Pf growth 48h inconclusive, SARS PLP yeast 1% and Pf growth 96h -15%.
`Cc1ccc(C(=O)N/N=C\c2ccc[nH]2)cn1` gave CHX counter 19*, Shiga toxin inh 24, AMA1 RON2 block -31%, SARS PLP yeast 2% and Pf growth 96h 19%.
Cc1ccc(S(=O)(=O)Oc2cccc(/C=N/Nc3ccc(C(=O)O)cc3)c2)cc1 was read as CHX counter 37*, Shiga toxin inh 26*, AMA1 RON2 block -13%, Pf growth 48h 14%, SARS PLP yeast 1% and Pf growth 96h 4%.
For O=[N+]([O-])c1ccc(O)c(C=Nc2ccc3c(c2)OCCO3)c1 the results were CHX counter 112*, Shiga toxin inh 108*, AMA1 RON2 block 7%, Pf growth 48h 248%, SARS PLP yeast -49% and Pf growth 96h 25%.
COCCCN(C(=O)Nc1ccc(C)c(C)c1)C(C)c1ccccn1 (stereo not drawn) was read as CHX counter -1, Shiga toxin inh 3, AMA1 RON2 block 73%, SARS PLP yeast 1% and Pf growth 96h 13µM*.
`O=C(Cc1ccccc1)NCCc1c[nH]c2ccccc12` gave CHX counter -2, Shiga toxin inh 7, AMA1 RON2 block -5%, Pf growth 48h inconclusive, SARS PLP yeast inconclusive and Pf growth 96h -18%.
`O=C1Nc2c(c(=O)[nH]c(=O)n2Cc2ccccc2)C1(NS(=O)(=O)c1ccccc1)C(F)(F)F` (stereo not drawn) gave CHX counter -1, Shiga toxin inh -6, AMA1 RON2 block -3%, Pf growth 48h 76%, SARS PLP yeast 1% and Pf growth 96h 15µM*.
`COc1ccccc1C(=O)Nc1ccc(-c2nnn(CC(=O)N3CCN(C(=O)c4ccco4)CC3)n2)cc1` gave CHX counter 28*, Shiga toxin inh 29, AMA1 RON2 block 11%, Pf growth 48h 35%[1.15 µM], SARS PLP yeast -1% and Pf growth 96h -32%[1.15 µM].
For CC(=O)c1c(C)[nH]c(C(=O)OCC(=O)C(C)(C)C)c1C the results were CHX counter -3, Shiga toxin inh 29, AMA1 RON2 block -7%, Pf growth 48h 1%, SARS PLP yeast -10% and Pf growth 96h 27%.
For Cc1nnc(SCc2cccc3ccccc23)s1 the results were CHX counter 52*, Shiga toxin inh 71*, AMA1 RON2 block 21%, Pf growth 48h 62%, SARS PLP yeast -1% and Pf growth 96h 105%.
`CCOC(=O)/C=C/C(=O)Nc1ccc(S(=O)(=O)Nc2cc(C)on2)cc1` gave CHX counter -3, Shiga toxin inh 3, AMA1 RON2 block 8%, Pf growth 48h 10µM*, SARS PLP yeast -3% and Pf growth 96h 26%.
`Cn1c(=O)c2c(SCC(=O)Nc3nccs3)nc(C3CC3)nc2n(C)c1=O` gave CHX counter 2, Shiga toxin inh -8, AMA1 RON2 block 1%, Pf growth 48h -6%, SARS PLP yeast -1% and Pf growth 96h 1%.
`CC(C)c1onc(C(=O)Nc2cccc(Cl)c2)c1[N+](=O)[O-]` gave CHX counter 25*, Shiga toxin inh 35, AMA1 RON2 block 11%, Pf growth 48h inconclusive, SARS PLP yeast -2% and Pf growth 96h -1%.
`CC(C)(CO)NC(=O)c1ccc2c(c1)C(=O)c1ccccc1-2` gave CHX counter 51*, Shiga toxin inh 86*, AMA1 RON2 block -5%, SARS PLP yeast 3% and Pf growth 96h -22%.
Screening c1ccc(N2CCN(c3c4c(nc5ncnn35)CCC4)CC2)cc1 returned CHX counter -1, Shiga toxin inh 18, AMA1 RON2 block -3%, Pf growth 48h 13%, SARS PLP yeast 1% and Pf growth 96h inconclusive.
N#Cc1ccc(Nc2nc(-c3ccccc3)cs2)cc1 was read as AMA1 RON2 block -7%.
Cc1sc(NC(=O)/C=C/c2ccco2)c(C(=O)OC(C)C)c1C was read as CHX counter -1, Shiga toxin inh -3, AMA1 RON2 block -1%, Pf growth 48h 24%, SARS PLP yeast 16% and Pf growth 96h 7%.
`Cc1[nH]c2ccccc2c1C(=O)CSc1nc2ccccc2c(=O)n1CCCN1CCOCC1` gave CHX counter -1, Shiga toxin inh 2, AMA1 RON2 block -7%, Pf growth 48h inconclusive and SARS PLP yeast 4%.
For c1ccc2nc(-c3ccc(-n4ccnc4)cc3)ccc2c1 the results were CHX counter 35*, Shiga toxin inh 61*, AMA1 RON2 block 0%, Pf growth 48h -70%, SARS PLP yeast -6% and Pf growth 96h -34%.
Cc1cc(NS(=O)(=O)c2ccc(NC(=O)COc3c(C)cc(Br)cc3C)cc2)no1 was read as CHX counter -4, Shiga toxin inh -21, AMA1 RON2 block -13%, Pf growth 48h -7%, SARS PLP yeast 10% and Pf growth 96h 9.3µM*.
Screening O=C(OCCCOC(=O)c1ccc(O)cc1)c1ccc(O)cc1 returned CHX counter 2, Shiga toxin inh 13, AMA1 RON2 block -13%, Pf growth 48h -6%, SARS PLP yeast 12% and Pf growth 96h inconclusive.
Screening O=S(=O)(c1c(Cl)sc(Cl)c1Br)N1CCCC1 returned CHX counter 15, Shiga toxin inh 4, AMA1 RON2 block -4%, Pf growth 48h inconclusive, SARS PLP yeast -3% and Pf growth 96h 12µM*.
Screening CCC(NC(=O)c1oc2ccccc2c1COC)c1ccc(OC)cc1 (stereo not drawn) returned CHX counter 1, Shiga toxin inh 15, AMA1 RON2 block -4%, Pf growth 48h inconclusive, SARS PLP yeast 0% and Pf growth 96h inconclusive.
O=C(CN(C(=O)c1csnn1)c1ccc(Cl)cc1)NC1CCCC1 was read as CHX counter -4, Shiga toxin inh 8, AMA1 RON2 block -6%, Pf growth 48h 33%, SARS PLP yeast 1% and Pf growth 96h 2%.

Screening data (PubChem BioAssay)
